One test concerns Roseburia intestinalis. The test can be described thus: growth AUC relative to DMSO control (median of replicates) (fraction); higher = more growth (less inhibition), active = hit call of the paper. To be noted: 20 µM; 24 h. In short, it runs like this:
(§1)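 OD600 was recorded every hour for 24 h in anaerobic monocultures of gut bacteria kept at 37 °C in mGAM, seeded at OD600 0.05 and given 20 µM compound in 1% DMSO. The area under each growth curve was scaled to the plate median of solvent-only wells, or to row and column medians for the industrial chemical plate. Before this step, the minimum OD was set to 0. Reported values are medians of three biological replicates run on separate days.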

The test system of another test is Streptococcus salivarius. Described as above. As to conditions: 20 µM; 24 h. The procedure, abridged: as §1

Structures are written as SMILES. Where “and” joins values, the source holds several entries; their conditions need not be identical. Equal values may be shown once. Unmarked numbers belong to inactive results.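 Rule for the calls: active = AUC reduced over 20% with Padj below 0.05 in at least 2 of 3 replicates; inactive = otherwise.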

As for `COP(N)(=S)Oc1ccccc1C(=O)OC(C)C` (stereo not drawn), the “growth AUC” value in the test on Roseburia intestinalis was 1.07; in the test on Streptococcus salivarius it was 0.991.

Consider `CCOP(=S)(OCC)Oc1ccc2c(C)c(Cl)c(=O)oc2c1`, for which the “growth AUC” value in the test on Roseburia intestinalis is 1.01; in the test with Streptococcus salivarius, 1.

As to `C[Si](Cn1cncn1)(c1ccc(F)cc1)c1ccc(F)cc1`, the “growth AUC” value was 0.853 in the test with Roseburia intestinalis and 0.988 with Streptococcus salivarius.

For `Cc1ccc(-c2c(Cl)nc(C#N)n2S(=O)(=O)N(C)C)cc1`, the entries for the “growth AUC” value in the test on Roseburia intestinalis and in the test with Streptococcus salivarius were 0.995 and 0.956, respectively. As to `c1cc2ccc3cccc4ccc(c1)c2c34`, the “growth AUC” value is 0.977 in the test on Roseburia intestinalis and 0.927 in the test with Streptococcus salivarius. The like results for `C#CC(C)(C)NC(=O)c1cc(Cl)cc(Cl)c1` were, in that order, 0.936 and 0.914. Turning to `CS(=O)(=O)c1cc(C(F)(F)F)ccc1C(=O)c1cnoc1C1CC1`, the “growth AUC” value in the test on Roseburia intestinalis is 1.03; in the test on Streptococcus salivarius, 1.01. The like results for `O=c1oc2ccccc2c(O)c1C1CC(c2ccc(-c3ccccc3)cc2)Cc2ccccc21` (stereo not drawn) were, in that order, 0.711 (active) and 0.709 (active). With `Cc1cnc(C2=NC(C)(C(C)C)C(=O)N2)c(C(=O)O)c1` (stereo not drawn), the “growth AUC” value with Roseburia intestinalis is 0.997; in the test on Streptococcus salivarius, 1.03. As for `CCOP(=O)(OCC)Oc1ccc(S(C)(=O)=O)cc1`, the results for the “growth AUC” value with Roseburia intestinalis and with Streptococcus salivarius were 0.974 and 1.02, respectively.

Turning to `COC(=O)N(C(=O)N1CO[C@@]2(C(=O)OC)Cc3cc(Cl)ccc3C2=N1)c1ccc(OC(F)(F)F)cc1`, the “growth AUC” value in the test with Roseburia intestinalis is 0.907; in the test on Streptococcus salivarius, 0.873. Regarding `CS(=O)(=O)c1ccc(C(=O)C2C(=O)CCCC2=O)c(Cl)c1COCC(F)(F)F`, the “growth AUC” value is 0.964 in the test on Roseburia intestinalis and 0.974 with Streptococcus salivarius. In the same order, the values of `NC(=S)c1c(Cl)cccc1Cl` are 1 and 0.943.

In the case of `CCCCC(O)(Cn1cncn1)c1ccc(Cl)cc1Cl` (stereo not drawn), the “growth AUC” value with Roseburia intestinalis is 1; with Streptococcus salivarius, 0.991. The like results for `CC1(C)[C@H](C(=O)O[C@H](C#N)c2cccc(Oc3ccccc3)c2)[C@@H]1/C=C\C(=O)OC(C(F)(F)F)C(F)(F)F` were, in that order, 0.962 and 1.07.

Regarding `CCOCCN(C(=O)CCl)C(=C(C)C)c1ccccc1`, the “growth AUC” value was 1.03 in the test with Roseburia intestinalis and 0.993 in the test on Streptococcus salivarius. Regarding `ClC1=C(Cl)C2(Cl)C(CBr)CC1(Cl)C2(Cl)Cl` (stereo not drawn), the “growth AUC” value was 0.993 in the test on Roseburia intestinalis and 1.03 with Streptococcus salivarius. In the same order, the values of `CN=C=S` are 0.997 and 0.994. Take `CCc1cnc(C2=NC(C)(C(C)C)C(=O)N2)c(C(=O)O)c1` (stereo not drawn): the “growth AUC” value in the test with Roseburia intestinalis and with Streptococcus salivarius was 1.02 throughout. `CC[C@H]1CCCC(O[C@H]2CC[C@H](N(C)C)[C@@H](C)O2)[C@@H](C)C(=O)C2=C[C@@H]3[C@@H](C=C(C)[C@@H]4C[C@@H](O[C@@H]5O[C@@H](C)[C@H](OC)[C@@H](OC)[C@H]5OC)C[C@@H]34)[C@@H]2CC(=O)O1.CC[C@H]1CCCC(O[C@H]2CC[C@H](N(C)C)[C@@H](C)O2)[C@@H](C)C(=O)C2=C[C@@H]3[C@@H](C=C[C@@H]4C[C@@H](O[C@@H]5O[C@@H](C)[C@H](OC)[C@@H](OC)[C@H]5OC)C[C@@H]34)[C@@H]2CC(=O)O1` (stereo partly drawn): the “growth AUC” value with Roseburia intestinalis is 1.03; in the test on Streptococcus salivarius, 0.972. The like results for `COP(=S)(OC)Oc1ccc(S(C)=O)c(C)c1` (stereo not drawn) were, in that order, 1.07 and 0.988. The like results for `CCC(C)(C)C(=O)OC1=C(c2ccc(Cl)cc2Cl)C(=O)OC12CCCCC2` were, in that order, 1.02 and 1.03. On to `CCOP(=O)(OCC)O/C(=C/Br)c1ccc(Cl)cc1Cl`, for which the “growth AUC” value is 0.995 in the test on Roseburia intestinalis and 0.975 in the test on Streptococcus salivarius. The like results for `CCOC(=O)COc1cc(-c2nn(C)c(OC(F)F)c2Cl)c(F)cc1Cl` were, in that order, 0.973 and 0.993.

`CCC(C)c1cc([N+](=O)[O-])cc([N+](=O)[O-])c1O` (stereo not drawn): the “growth AUC” value in the test with Roseburia intestinalis was 0.887; in the test with Streptococcus salivarius it was 0.938. The like results for `COP(=S)(OC)Oc1ccc([N+](=O)[O-])cc1` were, in that order, 0.917 and 0.968. With `CN(C(=O)COc1nc2ccccc2s1)c1ccccc1`, the “growth AUC” value is 1.08 with Roseburia intestinalis and 1 in the test with Streptococcus salivarius. In the same order, the values of `CCOP(=O)(OCC)OP(=O)(OCC)OCC` are 0.969 and 1.03.

With `COCC(C)N(C(=O)CCl)c1c(C)csc1C` (stereo not drawn), the figures for the “growth AUC” value in the test with Roseburia intestinalis and in the test with Streptococcus salivarius were 0.988 and 0.868, respectively. The like results for `COc1cc(OC)nc(Sc2cccc(Cl)c2C(=O)O)n1` were, in that order, 0.984 and 0.973. The like results for `COC(=O)c1ccccc1S(=O)(=O)NC(=O)N(C)c1nc(C)nc(OC)n1` were, in that order, 0.998 and 1.01. The like results for `C[C@@H](Oc1ccc(Oc2ncc(C(F)(F)F)cc2Cl)cc1)C(=O)O` were, in that order, 0.981 and 0.999.

In the case of `ClC1C(Cl)C(Cl)C(Cl)C(Cl)C1Cl` (stereo not drawn), the “growth AUC” value in the test with Roseburia intestinalis was 1.03 and 1.04 and 0.953.

Take `Fc1ccc(C2(Cn3cncn3)OC2c2ccccc2Cl)cc1` (stereo not drawn): the figures for the “growth AUC” value with Roseburia intestinalis and in the test on Streptococcus salivarius were 1.03 and 0.966, respectively.

For `COc1cc(OC)nc(Oc2cccc(Oc3nc(OC)cc(OC)n3)c2C(=O)[O-])n1.[Na+]`, the “growth AUC” value in the test on Roseburia intestinalis was 1.06; in the test on Streptococcus salivarius, 1.01. `CNC(=O)Oc1cccc2c1OC(C)(C)C2O` (stereo not drawn): the entries for the “growth AUC” value in the test with Roseburia intestinalis and in the test on Streptococcus salivarius were 0.979 and 1.02, respectively. As to `O=[N+]([O-])c1ccc2ccc3cccc4ccc1c2c34`, the “growth AUC” value in the test with Roseburia intestinalis is 1.28; in the test with Streptococcus salivarius it was 1.06.
